# Data: PubChem BioAssay (NCATS)
# Records with an inconclusive call do not appear. Calls of active or inactive are those of the source. The call rests on the fitted dose curve; in most records, active means well fitted curve in the direction sought with a large enough effect; inconclusive means small, poorly fitted or top-dose-only effect, or another doubt; inactive means no such curve, though single readings can be large; an effect the other way counts as inactive or inconclusive.
# Molecular target: Tyrosine-protein kinase Yes (Homo sapiens) (UniProt P07947)
# Assay: qHTS for small molecule inhibitors of Yes1 kinase: Primary Screen (AID 686947); further: nearly all actives have a fitted effect of over 60% in size; further: potency means the concentration at half of the fitted maximal effect;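 on activity change, negative = inhibition: plate controls were DMSO with enzyme for no effect and no-enzyme DMSO wells for full effect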
# Details: Yes1 kinase biochemical qHTS inhibition; series mostly up to 76.9 µM; activity change, negative = inhibition: at the top concentration
# In short: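 Yes1 (4 nM) preincubated 20 min with compound, then 60 min room-temperature reaction with 0.1 mM ATP and 0.3 mg/mL poly(E4Y) in pH 7.5 Tris, 10 mM MgCl2. ADP measured by ADP-Glo luminescence, normalised to enzyme/no-enzyme controls.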
# Sequence of Tyrosine-protein kinase Yes (Homo sapiens) (P07947 whole entry, looked up): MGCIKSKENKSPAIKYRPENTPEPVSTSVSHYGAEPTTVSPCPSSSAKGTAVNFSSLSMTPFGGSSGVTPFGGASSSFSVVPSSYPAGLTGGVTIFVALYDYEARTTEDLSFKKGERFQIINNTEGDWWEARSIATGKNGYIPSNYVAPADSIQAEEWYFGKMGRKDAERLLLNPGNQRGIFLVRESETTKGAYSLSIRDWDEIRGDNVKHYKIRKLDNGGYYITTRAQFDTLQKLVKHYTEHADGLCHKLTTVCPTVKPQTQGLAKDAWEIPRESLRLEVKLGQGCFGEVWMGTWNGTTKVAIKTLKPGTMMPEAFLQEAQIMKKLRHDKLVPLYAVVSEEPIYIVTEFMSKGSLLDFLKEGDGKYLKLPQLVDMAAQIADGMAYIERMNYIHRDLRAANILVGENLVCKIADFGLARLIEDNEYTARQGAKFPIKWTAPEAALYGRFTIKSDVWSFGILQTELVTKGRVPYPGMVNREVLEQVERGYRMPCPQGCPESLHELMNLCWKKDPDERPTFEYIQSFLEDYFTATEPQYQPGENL
Structure (SMILES),Potency,"activity change, negative = inhibition"
CN1CC[C@@H](c2c(O)cc(O)c3c(=O)cc(-c4ccccc4Cl)oc23)[C@@H](O)C1,34500 nM (active),
COc1cc2ncn(-c3cc(OCc4ccccc4C(F)(F)F)c(C(N)=O)s3)c2cc1OC,,17.4% (inactive)
O=C(NC1CCNCC1)c1[nH]ncc1NC(=O)c1c(Cl)cccc1Cl,,-1.88% (inactive)
CC1=C(CO)C(=O)O[C@@H]([C@@H](C)[C@H]2CC[C@H]3[C@@H]4C[C@H]5O[C@]56[C@@H](O)C=CC(=O)[C@]6(C)[C@@H]4CC[C@]23C)C1,,-85.4% (inactive)
CC(=O)SC[C@@H](C)C(=O)N1CCC[C@H]1C(=O)N[C@@H](Cc1ccccc1)C(=O)O,,4.51% (inactive)
O=C(C=Cc1cccc(S(=O)(=O)Nc2ccccc2)c1)NO,1.7 nM (active),
COc1ccc(C=Cc2cc(OC)c(OC)c(OC)c2)cc1O,,11.2% (inactive)
CC(=O)OCCN1C(=O)c2c(C)nc3ccc(S(=O)(=O)N4CCOCC4)cc3c2C1=O,,-14.2% (inactive)
N#CCNC(=O)c1ccc(-c2ccnc(Nc3ccc(N4CCOCC4)cc3)n2)cc1,972 nM (active),
CN(c1ncccc1CNc1nc(Nc2ccc3c(c2)CC(=O)N3)ncc1C(F)(F)F)S(C)(=O)=O,194 nM (active),
C[C@]1(CO)CN(c2cc(C(=O)Nc3ccc4c(c3)-c3c(c(C(N)=O)nn3-c3ccc(F)cc3)CC4)c(Cl)cn2)C[C@@]1(C)CO,,-4.82% (inactive)
Nc1nc(Nc2ccc(S(N)(=O)=O)cc2)nn1C(=O)c1c(F)cccc1F,772 nM (active),
O=C(O)[C@H](Cc1c[nH]c2ccccc12)N1C(=O)c2ccccc2C1=O,,-3.71% (inactive)
Cc1ccc(C(N)=O)cc1Nc1nccc(-c2cn(C(C)C)c3cnccc23)n1,547 nM (active),
COc1cc2c(Oc3ccc(-c4cnc(Nc5ccc(F)cc5)n(C)c4=O)cc3F)ccnc2cc1OCCCN1CCOCC1,137 nM (active),
O=C(C=Cc1cccnc1)NCCCCC1CCN(C(=O)c2ccccc2)CC1,,8.57% (inactive)

# System: not listed separately
# Assay: qHTS for small molecule inhibitors of Yes1 kinase: Counter Assay (AID 686950);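 further: no kinase present so only ADP-Glo detection of a fixed ADP amount is tested; luminescence from ADP-Glo reporting ADP in a fixed ATP and ADP mixture; 0% = DMSO wells with ATP plus ADP and -100% = ATP-only wells without ADP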
# Details: series mostly up to 76.9 µM; activity change, negative = inhibition: at the top concentration
# In short: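 Enzyme-free ADP-Glo interference check: compounds were preincubated 20 min in buffer, then an ATP/ADP mix (0.08 mM ATP, 0.02 mM ADP final) was added for 60 min at room temperature before two-step ADP-Glo luminescence detection.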
Structure (SMILES),"activity change, negative = inhibition",outcome
CN1CC[C@@H](c2c(O)cc(O)c3c(=O)cc(-c4ccccc4Cl)oc23)[C@@H](O)C1,4.61% (inactive),
COc1cc2ncn(-c3cc(OCc4ccccc4C(F)(F)F)c(C(N)=O)s3)c2cc1OC,,inactive
COc1cc2c(Oc3ccc4[nH]c(C)cc4c3F)ncnc2cc1OCCCN1CCCC1,0.966% (inactive),
O=C(NC1CCNCC1)c1[nH]ncc1NC(=O)c1c(Cl)cccc1Cl,,inactive
CS(=O)(=O)N1CCN(Cc2cc3nc(-c4cccc5[nH]ncc45)nc(N4CCOCC4)c3s2)CC1,4.48% (inactive),
CC1=C(CO)C(=O)O[C@@H]([C@@H](C)[C@H]2CC[C@H]3[C@@H]4C[C@H]5O[C@]56[C@@H](O)C=CC(=O)[C@]6(C)[C@@H]4CC[C@]23C)C1,-2.31% (inactive),
CNc1nccc(-c2cccnc2Oc2cc(C(=O)Nc3cccc(C(F)(F)F)c3)ccc2C)n1,0.25% (inactive),
CC(=O)SC[C@@H](C)C(=O)N1CCC[C@H]1C(=O)N[C@@H](Cc1ccccc1)C(=O)O,-1.53% (inactive),
O=C(C=Cc1cccc(S(=O)(=O)Nc2ccccc2)c1)NO,-3.17% (inactive),
COc1ccc(C=Cc2cc(OC)c(OC)c(OC)c2)cc1O,-2.78% (inactive),
Cn1cc(-c2[nH]c3cc(NC(=O)[C@H](N)C4CCCCC4)cc4c3c2C=NNC4=O)cn1,8.03% (inactive),
COC(=O)c1ccc2c(C(=Nc3ccc(N(C)C(=O)CN4CCN(C)CC4)cc3)c3ccccc3)c(O)[nH]c2c1,6.93% (inactive),
CC(=O)OCCN1C(=O)c2c(C)nc3ccc(S(=O)(=O)N4CCOCC4)cc3c2C1=O,5.28% (inactive),
NC(=O)Nc1cc(-c2cccc(F)c2)sc1C(=O)N[C@H]1CCCNC1,6.85% (inactive),
N#CCNC(=O)c1ccc(-c2ccnc(Nc3ccc(N4CCOCC4)cc3)n2)cc1,0.747% (inactive),
CC(C)=CCCC(C)=CCCC(C)=CCSc1ccccc1C(=O)O,4.67% (inactive),
CN(c1ncccc1CNc1nc(Nc2ccc3c(c2)CC(=O)N3)ncc1C(F)(F)F)S(C)(=O)=O,-0.691% (inactive),
c1cc(-c2cnn3cc(-c4ccc(OCCN5CCCCC5)cc4)cnc23)ccn1,2.75% (inactive),
Cc1[nH]nc2ccc(-c3cncc(OC[C@@H](N)Cc4ccccc4)c3)cc12,-6.2% (inactive),
CCN1CCN(Cc2ccc(-c3cc4c(N[C@H](C)c5ccccc5)ncnc4[nH]3)cc2)CC1,-8.9% (inactive),
CC(=O)c1c(C)c2cnc(Nc3ccc(N4CCNCC4)cn3)nc2n(C2CCCC2)c1=O,4.15% (inactive),
C[C@]1(CO)CN(c2cc(C(=O)Nc3ccc4c(c3)-c3c(c(C(N)=O)nn3-c3ccc(F)cc3)CC4)c(Cl)cn2)C[C@@]1(C)CO,-1.51% (inactive),
